We go through 38 molecules from PubChem BioAssay (NCI).

Experiment [1] is described as follows: NCI Yeast Anticancer Drug Screen. Data for the rad50 strain (AID 155).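 Note: 0% = growth of vehicle-only cultures of the same strain.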 The conditions noted are these: S. cerevisiae rad50 strain growth inhibition; at 50.0 µM; active compounds read high. The procedure, abridged: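 Growth of the mutant yeast was measured after compound exposure and referenced to vehicle-treated cultures.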
Experiment [2] in a line: NCI Yeast Anticancer Drug Screen. Data for the mec2-1 strain (AID 157). As to conditions: S. cerevisiae mec2-1 strain, at 50.0 µM, active compounds read high. The procedure, abridged: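 Mutant yeast (mec2-1) grown with compound; growth inhibition relative to vehicle control reported.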
Experiment [3] is described as follows: NCI Yeast Anticancer Drug Screen. Data for the sgs1 mgt1 strain (AID 161).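 Note: 0% = growth of cultures given vehicle only.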 As to conditions: S. cerevisiae sgs1 mgt1 strain, at 50.0 µM, active compounds read high. Put shortly:
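This yeast growth screen uses a strain with defined DNA-repair lesions; compound-treated growth is compared with vehicle-treated growth.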

Experiment [4] is described as follows: NCI Yeast Anticancer Drug Screen. Data for the cln2 rad14 strain (AID 165).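 Note: 0% = growth equal to vehicle treated cultures.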 The conditions noted are these: S. cerevisiae cln2 rad14 strain, at 50.0 µM, active compounds read high. Put shortly: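 Readout is yeast growth inhibition versus vehicle-treated controls, using a strain with cln2 and rad14 alterations exposed to compound.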
Experiment [5] in a line: NCI Yeast Anticancer Drug Screen. Data for the bub3 strain (AID 167). As to conditions: S. cerevisiae bub3 mutant strain, at 50.0 µM, active compounds read high. Put shortly:
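Whole-cell yeast assay. The mutant strain was incubated with compounds, and growth inhibition was determined by comparison with vehicle-treated cells.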

Experiment [6] in a line: NCI Yeast Anticancer Drug Screen. Data for the mlh1 rad18 strain (AID 175). As to conditions: S. cerevisiae mlh1 rad18 strain growth inhibition; at 50.0 µM; active compounds read high. Put shortly:
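Genetically defined yeast (DNA repair-deficient) exposed to compounds; growth inhibition determined relative to vehicle.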

Structures are written as SMILES. About 79,000 compounds went through this panel and 15% of them were active in at least one assay; those are over-represented in the sample as a whole. Values without a mark were called inactive. Activity calls are given as the source filed them. Cut-off read from the data, not from the text of the source: active = growth inhibition above about 70%; inactive = the rest.

Regarding `O=S(c1ccc(Cl)cc1)c1ccc(Cl)cc1`, the growth inhibition in experiment [1] is 1.55%; in experiment [2], 17.9%; in experiment [3], 33.5%; in experiment [4] it was -66.2%; in experiment [5], 13.6%; in experiment [6] it was 19.1%.
On to `C1CC[N-]CC1.CC(=N\O)/C(C)=N/O.CC(=N\O)/C(C)=N/O.CCOC(=O)CC[C-]=O.[Co+2]`, for which the growth inhibition is -15.1% in experiment [1]; 8.95% in experiment [2]; -10.1% in experiment [3]; -39.3% in experiment [4]; 18% in experiment [5]; 9.55% in experiment [6].
For the molecule `CCOP(=S)(OCC)S/C(C(=O)NC)=C(/C)O`, the growth inhibition in experiment [1] is 64.2%; in experiment [2], 22.9%; in experiment [3], 35.4%; in experiment [4], 65.1%; in experiment [5] it was 55.5%; in experiment [6] it was 79.7% (active).
Turning to `O=C1NC2NC3NC(=O)NC3NC2N1` (stereo not drawn), the growth inhibition in experiment [1] is 3.6%; in experiment [2] it was 1.85%; in experiment [3] it was 0.2%; in experiment [4] it was -5.25%; in experiment [5], 10.2%; in experiment [6] it was -24.4%.
On to `CC1=CC2OC3CC4OC(=O)/C=C/C=C/C(C(C)O)OCC/C(C)=C/C(=O)OCC2(CC1)C4(C)C31CO1` (stereo not drawn), for which the growth inhibition was 92% (active) in experiment [1]; 94.1% (active) in experiment [2]; 93.3% (active) in experiment [3]; 92.2% (active) in experiment [4]; 92.6% (active) in experiment [5]; 90.7% (active) in experiment [6].
For `C=CCNC(=O)C(Br)C(C)C` (stereo not drawn), the growth inhibition in experiment [1] is -9.8%; in experiment [2] it was -40.8%; in experiment [3], -10.6%; in experiment [4], 22.9%; in experiment [5], -26.9%; in experiment [6], -8.2%.
For `CC(=O)Cc1c[nH]c2ccccc12`, the growth inhibition was -25.2% in experiment [1]; -41.3% in experiment [2]; -9.35% in experiment [3]; -1.5% in experiment [4]; -28.2% in experiment [5]; -25.2% in experiment [6].
For the molecule `CCc1ccc([N+](=O)[O-])cc1`, the growth inhibition was -9.25% in experiment [1]; -12% in experiment [2]; -19.7% in experiment [3]; -29.4% in experiment [4]; 1.35% in experiment [5]; 10.5% in experiment [6].
For the molecule `N#CCC(=O)[O][Sn]([c]1ccccc1)([c]1ccccc1)[c]1ccccc1`, the growth inhibition in experiment [1] is 98% (active); in experiment [2], 98.3% (active); in experiment [3], 98.8% (active); in experiment [4] it was 97.8% (active); in experiment [5], 97.8% (active); in experiment [6], 98.7% (active).
`COc1nc(N2CCNCC2)nc2c1CCCC2`: the growth inhibition was 4.85% in experiment [1]; -10.7% in experiment [2]; -21.1% in experiment [3]; 17.8% in experiment [4]; -0.75% in experiment [5]; -0.45% in experiment [6].
For the molecule `[C-]#[O+].[C-]#[O+].[C-]#[O+].[CH3][Sn]([c]1ccccc1)[c]1ccccc1.[W].[c-]1[c-][c-][cH-][c-]1`, the growth inhibition is 98.2% (active) in experiment [1]; 99.3% (active) in experiment [2]; 98.5% (active) in experiment [3]; 97.5% (active) in experiment [4]; 99.3% (active) in experiment [5]; 97.5% (active) in experiment [6].
In the case of `CCCCC(CC)COP(OCC(CC)CCCC)OCC(CC)CCCC` (stereo not drawn), the growth inhibition in experiment [1] was 22.1%; in experiment [2], -14.4%; in experiment [3] it was -18.9%; in experiment [4], -37.5%; in experiment [5], -7.25%; in experiment [6] it was -6.95%.
For the molecule `c1ccc([Se+](c2ccccc2)c2ccccc2)cc1`, the growth inhibition is 16.8% in experiment [1]; -46.5% in experiment [2]; 1.75% in experiment [3]; -10.1% in experiment [4]; -1.55% in experiment [5]; 17.9% in experiment [6].
For `O=C(CCc1ccccc1)Nc1ccc(Cl)cc1C(=O)c1ccccc1`, the growth inhibition in experiment [1] is -0.85%; in experiment [2] it was 20.2%; in experiment [3], 24.4%; in experiment [4] it was -26.2%; in experiment [5], 54.1%; in experiment [6] it was 28.6%.
In the case of `CC(Br)[N+](=O)[O-]` (stereo not drawn), the growth inhibition is 28.8% in experiment [1]; 4.9% in experiment [2]; 5.4% in experiment [3]; 13.8% in experiment [4]; -8.7% in experiment [5]; 5.35% in experiment [6].
`S=P(N1CCCCC1)(N1CCCCC1)N1CCCCC1`: the growth inhibition was -6.95% in experiment [1]; -6.8% in experiment [2]; -3.15% in experiment [3]; -17.8% in experiment [4]; -4.2% in experiment [5]; -7.1% in experiment [6].
On to `NC(=O)c1cccc([As]=O)c1` (stereo not drawn), for which the growth inhibition in experiment [1] is -11.4%; in experiment [2] it was 17.4%; in experiment [3], 13.8%; in experiment [4], -18.6%; in experiment [5], 0.85%; in experiment [6], -17.6%.
`O=C(CC(=O)C(F)(F)F)c1ccco1.[Fe]`: the growth inhibition was 32.6% in experiment [1]; 21.3% in experiment [2]; 0.5% in experiment [3]; 6.9% in experiment [4]; 6.55% in experiment [5]; 14.7% in experiment [6].
As for `Nc1nc(-c2cccc(S(=O)(=O)F)c2)cs1`, the growth inhibition in experiment [1] was 42.5%; in experiment [2], 20.8%; in experiment [3], 55.5%; in experiment [4] it was 41.5%; in experiment [5], 51.1%; in experiment [6], 34.6%.
In the case of `O=[N+]([O-])c1ccc(P2(=O)Nc3ccccc3N2)cc1`, the growth inhibition in experiment [1] is -21.9%; in experiment [2] it was -12.7%; in experiment [3] it was -8.6%; in experiment [4], -46.8%; in experiment [5], 0.25%; in experiment [6], -11.6%.
For `NCC(O)CSP(=O)(O)O` (stereo not drawn), the growth inhibition in experiment [1] is -10.9%; in experiment [2], -9.85%; in experiment [3], -18.9%; in experiment [4], 24.5%; in experiment [5], -3.8%; in experiment [6] it was -0.6%.
On to `COc1ccc2c(c1OC)C(=O)O[C@@H]2[C@H]1c2cc3c(cc2CCN1C)OCO3`, for which the growth inhibition was -8.75% in experiment [1]; -4.8% in experiment [2]; 0.95% in experiment [3]; 6.75% in experiment [4]; 4.8% in experiment [5]; -43.5% in experiment [6].
With `Nc1nn[nH]n1` (tested in a mixture with another compound), the growth inhibition in experiment [1] was -4.65%; in experiment [2], 1.45%; in experiment [3] it was -3.7%; in experiment [4], -27.1%; in experiment [5], 0.05%; in experiment [6], -3.05%.
Take `CCC[CH2][Sn]([CH2]CCC)([n]1cncn1)[n]1cncn1`: the growth inhibition in experiment [1] was 92.2% (active); in experiment [2], 96.1% (active); in experiment [3], 93.7% (active); in experiment [4], 78.2% (active); in experiment [5] it was 88.5% (active); in experiment [6], 93.8% (active).
In the case of `CCOc1cc(CCNC)c2c(ccc3ccc(OC)c(O)c32)c1OC`, the growth inhibition in experiment [1] is 27.2%; in experiment [2] it was -0.4%; in experiment [3] it was 4.75%; in experiment [4], 26.9%; in experiment [5], -7.2%; in experiment [6], -36.8%.
Turning to `CCOC(OCC)c1ccc(C(F)(F)F)cc1.[C-]#[O+].[C-]#[O+].[C-]#[O+].[Cr]`, the growth inhibition is 14.2% in experiment [1]; 0.8% in experiment [2]; 25.8% in experiment [3]; 4.85% in experiment [4]; 20.4% in experiment [5]; 26.2% in experiment [6].
In the case of `CC(C)CCN(CCc1ccccc1[N+](=O)[O-])CCC(C)C`, the growth inhibition in experiment [1] was 12.1%; in experiment [2], -7.45%; in experiment [3], -8.7%; in experiment [4], -36.9%; in experiment [5], 44.1%; in experiment [6], 38.6%.
With `CCCCCC(N)CC(=O)O` (stereo not drawn), the growth inhibition in experiment [1] was 8.95%; in experiment [2], -21.1%; in experiment [3], 4.25%; in experiment [4], 8.1%; in experiment [5] it was -2.25%; in experiment [6], 9.85%.
For `O=NN1CCCCCCC1C(=O)O` (stereo not drawn), the growth inhibition was 1.3% in experiment [1]; 6.55% in experiment [2]; -14.7% in experiment [3]; -22.8% in experiment [4]; 9.15% in experiment [5]; 19.5% in experiment [6].
Turning to `COc1ccc(C2=CCN(c3ccc(C)cc3)P(=O)(N(CCCl)CCCl)O2)cc1` (stereo not drawn), the growth inhibition is 46.8% in experiment [1]; 74% (active) in experiment [2]; 68.9% in experiment [3]; 81.1% (active) in experiment [4]; 90.8% (active) in experiment [5]; 77.4% (active) in experiment [6].
Take `CCCCCCCCCCP(=O)(O)O`: the growth inhibition in experiment [1] is -4.9%; in experiment [2], -27.4%; in experiment [3] it was -13.3%; in experiment [4], -30.3%; in experiment [5], -1.6%; in experiment [6], -2.85%.
`CN1C(c2cccnc2)=NCC12CCCC2`: the growth inhibition in experiment [1] is -2.95%; in experiment [2], -10.1%; in experiment [3], 6.45%; in experiment [4] it was -17.2%; in experiment [5], -10.2%; in experiment [6] it was -9.45%.
`ClCCCCBr`: the growth inhibition in experiment [1] was 17.6%; in experiment [2], -14.2%; in experiment [3], 20.4%; in experiment [4] it was 13.5%; in experiment [5] it was 2.4%; in experiment [6], 18.8%.
Consider `C[N+]1([O-])C2CCC1CC(O)C2` (stereo not drawn), for which the growth inhibition in experiment [1] was 4.1%; in experiment [2] it was 7.55%; in experiment [3] it was 1.45%; in experiment [4], 16.2%; in experiment [5], -2.5%; in experiment [6], 17.4%.
On to `CC12CC/C(=N/NC(=O)Cc3c[nH]c4ccccc34)C=C1CCC1C2CCC2(C)C(OC(=O)c3ccccc3)CCC12` (stereo not drawn), for which the growth inhibition is 35.8% in experiment [1]; 28.6% in experiment [2]; 24.1% in experiment [3]; 0.65% in experiment [4]; 3.3% in experiment [5]; 34.8% in experiment [6].
As to `S=C(N/N=C\c1cccc(I)c1)NC1CN2CCC1CC2` (stereo not drawn), the growth inhibition in experiment [1] was 19.1%; in experiment [2], 3.25%; in experiment [3], 14.4%; in experiment [4], 14.8%; in experiment [5] it was 3.2%; in experiment [6] it was 13.9%.
For the molecule `CCC1CCC2CCCC(C)N12` (stereo not drawn), the growth inhibition was 9.05% in experiment [1]; 4.25% in experiment [2]; -3.2% in experiment [3]; 1.5% in experiment [4]; 8.2% in experiment [5]; 7.75% in experiment [6].
`N#Cc1ccc(C(Cl)(Cl)Cl)cc1`: the growth inhibition in experiment [1] is 1.5%; in experiment [2], -17.6%; in experiment [3] it was -5.8%; in experiment [4] it was -25.4%; in experiment [5] it was -3.15%; in experiment [6] it was -5.65%.
